# Test results: PubChem BioAssay (NCATS)
# Results filed as inconclusive are left out. Where a call stands in place of a potency, no number is given. The source made the active and inactive calls. Unless noted, the call rests on the fitted dose curve; in most records, active means well fitted curve in the direction sought with a large enough effect; inconclusive means small, poorly fitted or top-dose-only effect, or another doubt; inactive means no such curve, though single readings can be large; an effect the other way counts as inactive or inconclusive.
# Experiments:
# [1] = qHTS Assay for Lipid Storage Modulators (AID 1519; calls by dose curve); conditions: Drosophila S3 cells, BODIPY lipid droplet/cell ratio, laser cytometry, cells loaded with oleic acid
# Procedure, shortened: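 Cells seeded at 5,000 per well were treated with compounds over a concentration series and loaded with oleic acid (400 uM, as added). Lipid droplet fluorescence (488 nm excitation, 500-530 nm channel) was read by laser-scanning cytometry and normalized to 20 uM Triacsin C.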
# [2] = target: Mitogen-activated protein kinase 10 (Mus musculus) (UniProt Q61831); assay: JNK3 AlphaScreen Assay (AID 530; active means well fitted curve in either direction with a large enough effect, not every such curve was filed as active;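 further: kinase came from lysate of stimulated human HepG2 cells; signal reports phosphorylation of biotinylated GST-cJun 1-79 at Ser73 with 10 µM ATP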); conditions: JNK3 lysate, c-Jun phosphorylation; series mostly up to 57.1 µM
# Procedure, shortened: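 Biotinylated GST-cJun(1-79) served as substrate for JNK3 in HepG2 lysates stimulated with IL-1beta and TNF-alpha. ATP was 10 uM final, pH 7.6. Ser73 phosphorylation was quantified by AlphaScreen (680 nm excitation).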
# [3] = target: Cytochrome P450 3A4 (Homo sapiens) (UniProt P08684); assay: qHTS Assay for Activators of Cytochrome P450 3A4 (AID 885); conditions: recombinant CYP3A4, Luciferin-PPXE luminescence, 60 min; series mostly up to 57.1 µM; further: nearly all actives have a fitted effect of over 65% in size
# Chain of Cytochrome P450 3A4 (Homo sapiens) (P08684 whole entry, looked up): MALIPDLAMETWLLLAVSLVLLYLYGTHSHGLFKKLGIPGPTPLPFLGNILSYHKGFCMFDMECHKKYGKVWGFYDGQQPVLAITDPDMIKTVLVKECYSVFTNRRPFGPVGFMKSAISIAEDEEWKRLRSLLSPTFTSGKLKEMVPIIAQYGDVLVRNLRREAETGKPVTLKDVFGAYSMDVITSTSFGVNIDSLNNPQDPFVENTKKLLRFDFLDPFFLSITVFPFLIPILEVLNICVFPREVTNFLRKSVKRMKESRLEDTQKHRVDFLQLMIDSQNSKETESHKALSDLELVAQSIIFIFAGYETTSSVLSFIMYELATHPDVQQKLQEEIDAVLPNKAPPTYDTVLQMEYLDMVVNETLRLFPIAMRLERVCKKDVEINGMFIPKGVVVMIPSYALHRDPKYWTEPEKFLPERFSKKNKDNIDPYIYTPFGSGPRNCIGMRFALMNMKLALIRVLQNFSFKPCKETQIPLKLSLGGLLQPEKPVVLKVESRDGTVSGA
# Procedure, shortened: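 CYP3A4 activity: Luciferin-PPXE O-dealkylation, 25uM substrate, 200mM KPO4, RT throughout. Read-out is luciferase luminescence; higher values reflect activation.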
# [4] = Confirmation and Secondary Assay for Modulators of Hemoglobin Beta Chain Splicing at IVS2 654 locus (AID 910); conditions: HeLa EGFP-654 splicing reporter, GFP fluorescence, 48 h; series mostly up to 46.1 µM;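 further: per-well total GFP intensity by laser scanning cytometry after 2-day treatment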
# Procedure, shortened: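 HeLa cells stably carrying EGFP interrupted by mutant beta-globin IVS2-654 intron (CMV-driven) were treated with compound for 2 days at 37C; corrected splicing was scored as total peak GFP intensity per well (488 nm excitation, 500-520 nm emission).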
# [5] = Confirmation and Secondary Assay for Modulators of Hemoglobin Beta Chain Splicing at IVS2 705 locus (AID 930); conditions: HeLa EGFP-705 splicing reporter, GFP fluorescence, 48 h; series mostly up to 46.1 µM;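 further: HeLa cells stably expressing the EGFP-705 splicing reporter; GFP fluorescence per well restored by corrected splicing of the IVS2-705 intron in EGFP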
# Procedure, shortened: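 HeLa IVS2-705 EGFP reporter cells, 500/well, compound 2 d at 37C; correct splicing yields fluorescent EGFP. Control: 500 nM antisense PNA. Read-out: total peak GFP intensity.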
# [6] = target: Ubiquitin carboxyl-terminal hydrolase 1 (Homo sapiens) (UniProt O94782); assay: Inhibitors of USP1/UAF1: Pilot qHTS (AID 504865); conditions: purified USP1/UAF1, Ub-rhodamine cleavage fluorescence; series mostly up to 114 µM; further: nearly all actives have a fitted effect of over 35% in size; further: potency means the concentration at half of the fitted maximal effect;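 on activity change, negative = inhibition: rhodamine fluorescence freed from ubiquitin-rhodamine substrate followed over time; top concentration of the series differs between compounds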
# Chain of Ubiquitin carboxyl-terminal hydrolase 1 (Homo sapiens) (O94782 whole entry, looked up): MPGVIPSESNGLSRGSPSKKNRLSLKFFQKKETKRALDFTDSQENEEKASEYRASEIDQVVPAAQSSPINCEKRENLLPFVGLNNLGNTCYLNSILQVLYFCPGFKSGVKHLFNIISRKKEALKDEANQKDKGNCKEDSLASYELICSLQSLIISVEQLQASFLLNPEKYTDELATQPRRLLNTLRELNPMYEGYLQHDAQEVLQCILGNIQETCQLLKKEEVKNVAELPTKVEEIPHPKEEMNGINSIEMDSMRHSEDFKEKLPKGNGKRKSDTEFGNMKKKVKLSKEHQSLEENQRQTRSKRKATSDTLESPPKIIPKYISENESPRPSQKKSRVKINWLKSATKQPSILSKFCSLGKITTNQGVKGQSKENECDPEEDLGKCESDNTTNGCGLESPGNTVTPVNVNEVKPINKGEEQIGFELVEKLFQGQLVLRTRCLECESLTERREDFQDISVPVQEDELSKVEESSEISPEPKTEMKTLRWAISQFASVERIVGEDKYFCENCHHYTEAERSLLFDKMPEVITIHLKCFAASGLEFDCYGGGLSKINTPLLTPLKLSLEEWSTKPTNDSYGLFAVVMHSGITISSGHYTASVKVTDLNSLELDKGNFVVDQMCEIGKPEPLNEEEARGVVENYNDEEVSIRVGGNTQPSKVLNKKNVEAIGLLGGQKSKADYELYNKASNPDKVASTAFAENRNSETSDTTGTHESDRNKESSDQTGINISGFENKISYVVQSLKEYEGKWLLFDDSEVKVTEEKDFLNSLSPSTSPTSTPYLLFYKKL
# Procedure, shortened: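 Kinetic fluorescence assay: 1nM USP1/UAF1, 15 min compound preincubation, then 150nM Ub-Rho; 480/540 nm.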
# [7] = target: Voltage-gated inwardly rectifying potassium channel KCNH2 (Homo sapiens) (UniProt Q12809); assay: qHTS Assay for Small Molecule Inhibitors of the Human hERG Channel Activity (AID 588834); conditions: U2OS BacMam hERG, FluxOR thallium flux fluorescence; series mostly up to 92.2 µM;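 further: U2OS cells transduced with hERG by BacMam; top concentration of the series differs between compounds; lower thallium flux fluorescence means stronger hERG block; nearly all actives have a fitted effect of over 50% in size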
# Chain of Voltage-gated inwardly rectifying potassium channel KCNH2 (Homo sapiens) (Q12809 whole entry, looked up): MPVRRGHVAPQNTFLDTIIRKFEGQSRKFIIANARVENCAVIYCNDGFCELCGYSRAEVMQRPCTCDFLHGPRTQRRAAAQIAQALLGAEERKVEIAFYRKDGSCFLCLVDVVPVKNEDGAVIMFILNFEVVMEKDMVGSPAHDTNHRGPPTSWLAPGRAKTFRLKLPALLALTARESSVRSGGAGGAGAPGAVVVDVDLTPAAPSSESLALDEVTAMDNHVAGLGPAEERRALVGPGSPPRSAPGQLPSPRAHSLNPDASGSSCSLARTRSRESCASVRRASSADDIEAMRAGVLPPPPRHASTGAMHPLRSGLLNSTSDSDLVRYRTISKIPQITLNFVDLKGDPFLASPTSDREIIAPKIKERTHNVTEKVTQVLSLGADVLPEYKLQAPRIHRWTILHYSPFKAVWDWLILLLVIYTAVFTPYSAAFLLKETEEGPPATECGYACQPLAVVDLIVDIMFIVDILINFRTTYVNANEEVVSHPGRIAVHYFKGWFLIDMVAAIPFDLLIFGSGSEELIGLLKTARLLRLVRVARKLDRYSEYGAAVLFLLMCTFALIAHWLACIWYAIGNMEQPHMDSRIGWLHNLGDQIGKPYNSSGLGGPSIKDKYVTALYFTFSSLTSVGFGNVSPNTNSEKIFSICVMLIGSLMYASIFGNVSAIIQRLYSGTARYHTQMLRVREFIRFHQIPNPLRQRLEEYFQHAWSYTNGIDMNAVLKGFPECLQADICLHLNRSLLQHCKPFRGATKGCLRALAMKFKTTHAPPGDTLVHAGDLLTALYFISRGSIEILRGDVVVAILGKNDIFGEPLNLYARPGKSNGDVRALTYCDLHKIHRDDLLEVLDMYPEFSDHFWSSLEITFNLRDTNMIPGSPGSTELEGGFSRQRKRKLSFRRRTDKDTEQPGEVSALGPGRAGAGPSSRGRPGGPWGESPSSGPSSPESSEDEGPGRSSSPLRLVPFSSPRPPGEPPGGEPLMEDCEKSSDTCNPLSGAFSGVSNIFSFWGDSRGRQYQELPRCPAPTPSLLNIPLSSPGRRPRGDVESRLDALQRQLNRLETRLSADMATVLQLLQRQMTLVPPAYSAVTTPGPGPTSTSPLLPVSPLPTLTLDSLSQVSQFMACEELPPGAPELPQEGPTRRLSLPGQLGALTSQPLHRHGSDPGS
# Procedure, shortened: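 Cells were infected with hERG-BacMam virus for 4 hrs at room temperature, grown overnight, then seeded at 2000/well. After dye loading and roughly 10 min compound treatment, thallium influx was triggered and fluorescence recorded.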
# [8] = AP1 Signaling Pathway (AID 357; active means well fitted curve in either direction with a large enough effect, not every such curve was filed as active;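 further: ME-180 reporter cells stimulated with EGF at its EC50 level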); conditions: ME-180 AP-1-bla reporter, EGF-induced, beta-lactamase ratio, 5 h; series mostly up to 17.2 µM
# Procedure, shortened: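 Cells are seeded overnight, exposed to compound titrations and an EC50 level of EGF for 5 hours at 37 °C, then loaded with CCF4 dye for 2.5 hours. Beta-lactamase activity under the AP-1 element is read as a blue/green ratio.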
# [9] = Stat Signaling Pathway (AID 446; active means well fitted curve in either direction with a large enough effect, not every such curve was filed as active;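 further: ME-180 cervical cancer cells given 40 pM IL-6 alongside compound; SIE-controlled beta-lactamase reporter measured as 460/530 nm FRET emission ratio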); conditions: ME-180 (cervical carcinoma) SIE beta-lactamase reporter, IL-6 stimulated, 5 h; series mostly up to 17.2 µM
# Procedure, shortened: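 Compound effects on IL-6-induced STAT reporter activity were measured in ME-180 cells. After overnight culture, cells were co-treated with 40 pM IL-6 for 5 hrs before beta-lactamase substrate loading at room temperature.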
# [10] = target: Glucocorticoid receptor (Homo sapiens) (UniProt P04150); assay: GR-GFP Redistribution (AID 450;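 active means compounds whose dose series gives a full or clear partial fitted curve of increased nuclear translocation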; further: potency means the concentration at half of the fitted maximal effect); conditions: U2OS GR-GFP nuclear translocation, laser cytometry, 2 h
# Chain of Glucocorticoid receptor (Homo sapiens) (P04150 whole entry, looked up, the tested form may be a part): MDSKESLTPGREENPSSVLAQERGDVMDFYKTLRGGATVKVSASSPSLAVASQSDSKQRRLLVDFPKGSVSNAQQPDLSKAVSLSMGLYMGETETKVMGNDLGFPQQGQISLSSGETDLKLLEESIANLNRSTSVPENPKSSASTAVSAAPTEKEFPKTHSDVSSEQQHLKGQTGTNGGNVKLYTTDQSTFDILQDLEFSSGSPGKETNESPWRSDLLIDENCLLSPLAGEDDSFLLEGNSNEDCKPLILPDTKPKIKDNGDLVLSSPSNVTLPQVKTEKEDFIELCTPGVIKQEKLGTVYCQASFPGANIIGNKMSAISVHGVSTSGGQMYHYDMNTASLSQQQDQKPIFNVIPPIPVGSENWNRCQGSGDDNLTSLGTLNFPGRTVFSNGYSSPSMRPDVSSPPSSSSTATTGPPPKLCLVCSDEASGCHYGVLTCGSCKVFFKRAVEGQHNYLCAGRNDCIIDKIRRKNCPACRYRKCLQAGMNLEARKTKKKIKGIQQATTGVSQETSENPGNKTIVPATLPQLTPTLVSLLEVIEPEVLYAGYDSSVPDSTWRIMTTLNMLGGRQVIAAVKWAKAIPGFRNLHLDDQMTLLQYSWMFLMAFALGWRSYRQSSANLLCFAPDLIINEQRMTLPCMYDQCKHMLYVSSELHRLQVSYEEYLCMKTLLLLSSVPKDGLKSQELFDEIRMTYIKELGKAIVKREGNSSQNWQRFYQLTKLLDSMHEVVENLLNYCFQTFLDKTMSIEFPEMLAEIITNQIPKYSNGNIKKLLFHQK
# [11] = target: Glucocorticoid receptor (Homo sapiens) (UniProt P04150); assay: GR-EFC Redistribution (AID 451; calls by dose curve; further: potency means the concentration at half of the fitted maximal effect); conditions: CHO-K1 GR-EFC translocation, beta-gal luminescence, 2 h
# Procedure, shortened: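 CHO-K1 cells stably expressing nuclear-localized β-gal enzyme acceptor and GR fused C-terminally to the enzyme donor fragment; ligand-driven nuclear translocation restores β-gal by complementation. Compounds titrated up to 46 uM final, 2 h at 37 °C; luminescence read.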
# [12] = target: 3',5'-cyclic-AMP phosphodiesterase 4B (Homo sapiens) (UniProt Q07343); assay: qHTS Assay for Inhibitors of PDE-IV (AID 607; active means well fitted activation curve with a large enough effect in the main read-out, with a control signal flat, not every such curve was filed as active); conditions: HEK293 ACTOne CNG channel cells, membrane potential fluorescence; series mostly up to 22.9 µM
# Chain of 3',5'-cyclic-AMP phosphodiesterase 4B (Homo sapiens) (Q07343 whole entry, looked up): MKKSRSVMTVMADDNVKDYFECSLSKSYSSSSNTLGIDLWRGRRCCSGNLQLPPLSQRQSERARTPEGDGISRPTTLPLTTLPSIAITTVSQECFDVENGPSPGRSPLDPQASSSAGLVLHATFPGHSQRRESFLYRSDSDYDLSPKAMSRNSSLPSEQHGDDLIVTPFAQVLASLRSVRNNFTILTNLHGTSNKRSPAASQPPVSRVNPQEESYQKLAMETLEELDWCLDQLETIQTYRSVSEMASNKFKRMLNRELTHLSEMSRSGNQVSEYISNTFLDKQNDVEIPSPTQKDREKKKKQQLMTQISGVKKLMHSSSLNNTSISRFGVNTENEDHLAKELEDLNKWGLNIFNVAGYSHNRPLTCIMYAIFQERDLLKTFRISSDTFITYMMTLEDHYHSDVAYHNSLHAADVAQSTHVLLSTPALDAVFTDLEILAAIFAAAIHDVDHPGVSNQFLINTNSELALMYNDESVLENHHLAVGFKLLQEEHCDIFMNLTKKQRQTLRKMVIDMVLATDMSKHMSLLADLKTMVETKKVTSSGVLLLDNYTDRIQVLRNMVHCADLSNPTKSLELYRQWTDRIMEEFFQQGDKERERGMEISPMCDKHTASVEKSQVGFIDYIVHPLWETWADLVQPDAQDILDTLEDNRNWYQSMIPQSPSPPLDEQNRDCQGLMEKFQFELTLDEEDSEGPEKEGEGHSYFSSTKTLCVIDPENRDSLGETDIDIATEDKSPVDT
# Procedure, shortened: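 ACTOne HEK293 cells carry a modified cAMP-gated CNG channel and express endogenous PDE4; plated 1000 cells/well, compounds up to 22.9 uM final. Membrane-potential dye fluorescence (ex 535/em 590) was read; parental cells received 10 uM forskolin + 100 uM RO 20-1724.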
# [13] = Primary qHTS for small molecule stabilizers of the endoplasmic reticulum resident proteome: Secreted ER Calcium Modulated Protein (SERCaMP) assay (AID 1508630); conditions: SH-SY5Y GLuc-SERCaMP (Gaussia luciferase released on ER calcium loss) secretion, thapsigargin, luminescence; series mostly up to 38.4 µM
# Procedure, shortened: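 The SH-SY5Y reporter protocol was run at 3 concentrations up to 38.3 uM (primary) or 11 concentrations (follow-up): 16 h compound, 100 nM thapsigargin for 4 h, then extracellular luciferase luminescence.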
# [14] = target: Cytochrome P450 3A4 (Homo sapiens) (UniProt P08684); assay: qHTS Assay for Inhibitors and Substrates of Cytochrome P450 3A4 (AID 884); conditions: recombinant CYP3A4, Luciferin-PPXE luminescence; series mostly up to 57.1 µM; further: nearly all actives have a fitted effect of over 50% in size; further: potency means the concentration at half of the fitted maximal effect
# Procedure, shortened: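 Luminescent readout of luciferin produced by CYP3A4 (20 nM) dealkylation of Luciferin-PPXE, 25 uM (its KM). NADPH-driven reaction ran 60 min at RT after 10 min compound preincubation; data scaled to 57 uM ketoconazole as 100% inhibition.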
# [15] = target: Cytochrome P450 1A2 (Homo sapiens) (UniProt P05177); assay: p450-cyp1a2 (AID 410; calls by dose curve); conditions: recombinant CYP1A2, luciferin-ME demethylation, luminescence; series mostly up to 25.6 µM
# Chain of Cytochrome P450 1A2 (Homo sapiens) (P05177 whole entry, looked up): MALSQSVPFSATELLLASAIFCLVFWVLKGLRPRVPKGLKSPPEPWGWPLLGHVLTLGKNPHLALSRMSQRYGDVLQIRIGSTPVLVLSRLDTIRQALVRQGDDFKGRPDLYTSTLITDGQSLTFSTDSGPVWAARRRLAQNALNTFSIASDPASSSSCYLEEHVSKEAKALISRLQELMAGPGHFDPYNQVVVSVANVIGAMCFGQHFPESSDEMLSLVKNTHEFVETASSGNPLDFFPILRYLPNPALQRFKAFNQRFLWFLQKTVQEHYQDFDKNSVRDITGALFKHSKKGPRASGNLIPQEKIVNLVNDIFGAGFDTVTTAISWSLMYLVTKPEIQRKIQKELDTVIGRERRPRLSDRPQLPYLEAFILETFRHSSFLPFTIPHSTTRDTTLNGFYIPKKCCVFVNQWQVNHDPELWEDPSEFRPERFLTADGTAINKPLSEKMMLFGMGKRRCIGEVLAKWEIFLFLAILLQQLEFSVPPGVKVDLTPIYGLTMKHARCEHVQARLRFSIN
# Procedure, shortened: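 20nM CYP1A2, 100uM Luciferin-ME (=Km), 100mM KPO4; cpd 10 min RT; +NADPH regen, 60 min RT; stop/detect 20 min; luminescence. Normalized to furafylline 57 uM = full inhibition.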
# [16] = NFAT Signaling Pathway (AID 444; active means well fitted curve in either direction with a large enough effect, not every such curve was filed as active;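 further: carbachol stimulus at about its EC50 of 1 µM final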); conditions: Jurkat NFAT-bla M1, carbachol, beta-lactamase ratio, 5 h; at 7.69 µM (top of the series)
# Procedure, shortened: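 Jurkat cells carrying an NFAT-driven β-lactamase reporter and co-transfected muscarinic M1 receptor were treated with compound plus carbachol (1 uM final, an EC50 level) for 5 h at 37 °C. CCF4 loading followed for 1 h at RT; 460/530 nm ratio gave %activity.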
# [17] = target: Cytochrome P450 2D6 (Homo sapiens) (UniProt P10635); assay: qHTS Assay for Inhibitors and Substrates of Cytochrome P450 2D6 (AID 891); conditions: recombinant CYP2D6, luciferin-ME EGE luminescence; series mostly up to 57.1 µM;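 further: luciferin methyl ether substrate demethylated by CYP2D6 with NADPH regeneration; nearly all actives have a fitted effect of over 60% in size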
# Chain of Cytochrome P450 2D6 (Homo sapiens) (P10635 whole entry, looked up): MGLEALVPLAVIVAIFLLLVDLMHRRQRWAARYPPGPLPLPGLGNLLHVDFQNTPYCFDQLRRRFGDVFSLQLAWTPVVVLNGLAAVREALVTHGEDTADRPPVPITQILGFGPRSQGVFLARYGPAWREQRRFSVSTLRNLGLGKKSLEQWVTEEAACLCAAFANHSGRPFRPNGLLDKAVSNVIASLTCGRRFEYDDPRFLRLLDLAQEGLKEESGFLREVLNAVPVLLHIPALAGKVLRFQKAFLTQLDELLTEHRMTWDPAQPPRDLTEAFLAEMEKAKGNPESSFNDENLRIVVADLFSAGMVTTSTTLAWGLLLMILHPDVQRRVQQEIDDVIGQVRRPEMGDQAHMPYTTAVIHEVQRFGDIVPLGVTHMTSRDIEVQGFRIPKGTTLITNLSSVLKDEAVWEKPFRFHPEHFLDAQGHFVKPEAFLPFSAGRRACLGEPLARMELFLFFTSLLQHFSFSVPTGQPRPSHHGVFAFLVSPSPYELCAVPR
# Procedure, shortened: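 Luminescent read-out of luciferin formed by 5 nM human CYP2D6 demethylating 30 uM Luciferin-ME EGE (Km level) over 60 min at room temperature after NADPH regeneration addition. Data normalized to full inhibition by 1.43 uM quinidine.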
# [18] = measured here: cell count channel max response
# [19] = measured here: lipid channel max response
compound,measurement,setting,value
CC(CCC(=O)O)C1CCC2C3C(=O)CC4CC(=O)CC[C@@]4(C)C3CC(=O)[C@]12C (stereo partly specified),"activity change, negative = inhibition",[1]; at 57.5 µM (top of the series),1.06% (inactive)
same,max response,[1]; [18],16%
same,max response,[1]; [19],21.9%
COc1ccc2cc1Oc1ccc(cc1)CC1c3cc(c(OC)cc3CCN1C)Oc1c(OC)c(OC)cc3c1C(C2)N(C)CC3 (stereo unspecified),"activity change, negative = inhibition",[1]; at 57.5 µM (top of the series),6.58% (inactive)
same,max response,[1]; [18],-1.03%
same,max response,[1]; [19],6.79%
CCC1CN2CCc3cc(OC)c(OC)cc3C2CC1CC1NCCc2cc(OC)c(OC)cc21 (stereo unspecified),"activity change, negative = inhibition",[1]; at 57.5 µM (top of the series),7.1% (inactive)
same,max response,[1]; [18],-0.174%
same,max response,[1]; [19],8%
C=CCc1ccc2c(c1)OCO2,outcome,[2],inactive
same,Potency,[3],inactive
same,Potency,[4],inactive
same,Potency,[5],inactive
same,"activity change, negative = inhibition",[1]; at 57.5 µM (top of the series),12.7% (inactive)
same,max response,[1]; [18],13.6%
same,max response,[1]; [19],31.4%
same,Potency,[6],inactive
same,Potency,[7],inactive
O=C(OC1CCN(CCCl)CC1)C(c1ccccc1)c1ccccc1,outcome,[8],inactive
same,outcome,[9],inactive
same,Potency,[10],> 46 µM (inactive)
same,Potency,[11],> 46 µM (inactive)
same,outcome,[2],inactive
same,Potency,[12],inactive
same,Potency,[3],inactive
same,"activity change, negative = inhibition",[1]; at 57.5 µM (top of the series),0.755% (inactive)
same,max response,[1]; [18],-17.2%
same,max response,[1]; [19],-14.8%
same,Potency,[7],inactive
Cc1nnc2ccc(-c3cccc(C(F)(F)F)c3)nn12,Potency,[10],> 46 µM (inactive)
same,Potency,[11],> 46 µM (inactive)
same,outcome,[2],inactive
same,Potency,[12],inactive
same,Potency,[3],inactive
same,Potency,[6],inactive
same,outcome,[13],inactive
C[C@@H](C(=O)O)c1ccc(-c2ccccc2)c(F)c1,"activity change, negative = inhibition",[1]; at 25.7 µM (top of the series),2.45% (inactive)
same,max response,[1]; [18],2.3%
same,max response,[1]; [19],1.21%
O=C(O)COc1ccc(Cl)cc1Cl,outcome,[2],inactive
same,Potency,[14],inactive
same,Potency,[4],inactive
same,Potency,[5],inactive
same,"activity change, negative = inhibition",[1]; at 57.5 µM (top of the series),-1.59% (inactive)
same,max response,[1]; [18],-3.68%
same,max response,[1]; [19],-7.52%
same,Potency,[6],inactive
same,Potency,[7],inactive
CC(C)C[C@H]1C(=O)N2CCCC2[C@]2(O)O[C@](NC(=O)[C@@H]3C=C4c5cccc6[nH]c(Br)c(c56)C[C@H]4N(C)C3)(C(C)C)C(=O)N12 (stereo partly specified),"activity change, negative = inhibition",[1]; at 57.5 µM (top of the series),-0.407% (inactive)
same,max response,[1]; [18],-32%
same,max response,[1]; [19],-33.2%
NC(N)=N/N=C\c1c(Cl)cccc1Cl,"activity change, negative = inhibition",[1]; at 57.5 µM (top of the series),6.25% (inactive)
same,max response,[1]; [18],12.3%
same,max response,[1]; [19],22.6%
CNC(=O)O/N=C/C(C)(C)SC,outcome,[2],inactive
same,Potency,[14],inactive
same,Potency,[4],inactive
same,Potency,[5],inactive
same,"activity change, negative = inhibition",[1]; at 57.5 µM (top of the series),7.39% (inactive)
same,max response,[1]; [18],14.3%
same,max response,[1]; [19],23.9%
same,Potency,[6],inactive
same,Potency,[7],inactive
COc1cc2c(cc1O)CC1c3c(cc(O)c(OC)c3-2)CCN1C (stereo unspecified),Potency,[14],25.1 µM (active)
same,Potency,[3],inactive
same,Potency,[4],inactive
same,Potency,[5],inactive
same,"activity change, negative = inhibition",[1]; at 57.5 µM (top of the series),9.81% (inactive)
same,max response,[1]; [18],24.1%
same,max response,[1]; [19],38.2%
COc1cc2occc2c2oc(=O)ccc12,Potency,[14],12.6 µM (active)
same,Potency,[3],inactive
same,Potency,[4],inactive
same,Potency,[5],inactive
same,outcome,[13],inactive
COc1cc2c(cc1-c1cc3cc4ccoc4cc3oc1=O)OCO2,Potency,[14],0.398 µM (active)
same,Potency,[3],inactive
same,Potency,[4],inactive
same,Potency,[5],inactive
same,"activity change, negative = inhibition",[1]; at 57.5 µM (top of the series),16.5% (inactive)
same,max response,[1]; [18],6.63%
same,max response,[1]; [19],25.9%
same,Potency,[6],50.1 µM (active)
C=C(C)C1Cc2c(ccc3c(=O)c4c(oc23)COc2cc(OC)c(OC)cc2-4)O1 (stereo unspecified),Potency,[4],inactive
same,Potency,[5],inactive
same,Potency,[6],inactive
same,outcome,[13],inactive
N#Cc1cccc(NC(=O)N2CC[C@@]3(CCCN(C(=O)Oc4ccccc4)C3)C2)c1,outcome,[8],inactive
same,Potency,[15],inactive
same,"activity change, negative = inhibition",[16],-14.8% (inactive)
same,outcome,[9],inactive
same,Potency,[11],> 46 µM (inactive)
same,outcome,[2],inactive
same,Potency,[12],inactive
same,Potency,[3],inactive
same,Potency,[17],inactive
same,outcome,[13],inactive
C=CCc1ccc(OC)cc1,outcome,[2],inactive
same,Potency,[3],inactive
same,Potency,[4],inactive
same,Potency,[5],inactive
same,"activity change, negative = inhibition",[1]; at 57.5 µM (top of the series),1.63% (inactive)
same,max response,[1]; [18],21.3%
same,max response,[1]; [19],23.9%
same,Potency,[6],inactive
same,Potency,[7],inactive
